# MRP reversal – reverses drug resistance mediated by MRP. AID 602. 85,000 tested, 0.04% active. differential viability (reversal), % at 10 µM. H69AR cells + 2 uM doxorubicin, CellTiter-Glo, 72 h;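 active = viability drop by adding the cancer drug above about 55%, with treated viability meeting a 40% cutoff, limit read from the data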;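 note: viability without doxorubicin minus viability with 2 µM doxorubicin for each compound; larger differential means the compound sensitizes cells more to doxorubicin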
# CD11b adhes enh – CD11b/CD18-fibrinogen binding enhancement | K562 CD11b/CD18 adhesion to fibrinogen, ATPlite luminescence | activation, % at 10 µM | 93,000 tested, 0.07% active;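 active = 10 µM primary screen giving 50% or more activity, confirmed by 40% or more on retest at that dose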
# Mac1 fbg inh – blocks human CD11b/CD18 adhesion to fibrinogen; K562 CD11b/CD18 adhesion to fibrinogen, ATPlite luminescence; Mn2+ added to activate the integrin; AID 1497; 93,000 tested, 0.54% active; inhibition, % at 10 µM;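 active = primary inhibition of 50% or more at 10 µM, then 40% or more on retest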
# MRP-1 activ – activates MRP-1. viability increase, % at 10 µM. H69AR cells + doxorubicin, viability rescue, CellTiter-Glo. 140,000 tested, 0.61% active. AID 799;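 active = viability gain under doxorubicin at or above a set limit, the compound median plus 3 SD, cut at about 4.7% in these data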;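 note: MRP-1 overexpressing cells given doxorubicin 25 µM after compound pretreatment; 18-22 h compound pretreatment then 72 h with doxorubicin before readout; 0% = doxorubicin-only wells and 100% = vehicle-treated cells without doxorubicin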
# sdo1 growth – restores growth of sdo1-depleted yeast. AID 817. S. cerevisiae sdo1-depleted JHY4D growth rescue, OD600 30 h; hits give high values; pdr5 snq2 efflux-pump mutant strain. 140,000 tested, 0.21% active. z-score at 10 µM;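 active = z-score above 3 at both the 24 hr and the 30 hr optical density reads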;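 note: z-score against mean and SD of all compound wells on the same plate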
# Phagocytosis inh – inhibitors of macrophage phagocytosis; AID 1029; inhibition, % at 5 µM; 110,000 tested, 0.07% active; J774A.1 macrophage IgG-bead phagocytosis, imaging;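 active = inhibition above the mean of the plate negative controls plus 5 SD, cut at about 13% in these data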;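 note: phagocytic index as fraction of beads internalized from green versus red external bead signal; plate controls were DMSO negative control for no effect and cytochalasin-D positive control for full effect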
# An asterisk follows results filed as active; / = no result given; + = active, no number; [ ] = another dose, or the depositor's remark. This is a sample that favours compounds with a hit; in the whole collection about 1.3% have one here.
SMILES,MRP reversal,CD11b adhes enh,Mac1 fbg inh,MRP-1 activ,sdo1 growth,Phagocytosis inh
CCCCCCn1c(O)c(/C=C2\C=NN=C2c2ccccc2)sc1=S,/,/,/,5.3*,0.43,3
Cn1c(=S)[nH]c2[nH]c(=O)cnc2c1=O,/,/,/,-1,0.83,7
CCc1nnc(NC(=O)c2ccc(S(=O)(=O)NCC(C)C)cc2)s1,/,-1,-27,9.6*,-0.55,-1
N#CC1=C(N)Oc2c(O)cc3ccccc3c2C1c1ccsc1 (configuration not stated),/,-3,70*,-4,0.8,-9
Cc1cc(C2=NNC(=NC3CC3)SC2)c(C)n1Cc1ccco1,/,19,75*,-5,-1.1,-2
COc1ccc(Cc2nc3ccccc3n2CC(=O)N/N=C/c2ccc(C)cc2O)cc1OC,/,/,/,3,-0.13,-8
Cc1c(C(=O)N2CCc3ccccc32)cnn1C,/,/,/,-2,0.57,-3
CC(C)/C=N/Nc1nc(-c2ccc(Br)cc2)cs1,/,/,/,-2,-2.1,0
CCc1nnc(NC(=O)[C@@H](NC(=O)c2cccc(S(=O)(=O)N(CC)CC)c2)C(C)C)s1,/,2,-8,5.2*,0.62,0
CCOP(=O)(OCC)C(NC(=O)Nc1ccc(Cl)cc1)C(=O)N(CC)CC (configuration not stated),/,-4,-20,8.9*,0.15,-15
CS(=O)(=O)N(Cc1ccccc1)c1ccc(C(=O)N2CCc3ccccc3C2)cc1,3,/,/,-3,-0.95,/
COc1ccc(C(=O)NCc2ccccc2)cc1Br,/,0,0,2,-0.42,-8
CCCN1C(=O)/C(=N\OCC(=O)NC23CC4CC(CC(C4)C2)C3)c2ccccc21,/,2,16,5.7*,-1.2,-2
O=C1CC(N2CCC(O)(c3ccc(Br)cc3)CC2)C(=O)N1c1ccc(Cl)cc1 (configuration not stated),/,/,/,6.3*,0.03,/
O=C(O)CCn1cc(/C=C\C(=O)c2ccc(Cl)cc2)c(-c2cccc(Br)c2)n1,/,25,53*,-4,0.06,-10
O=C(NCc1ccccc1)c1sc(=S)n2c1[nH]c(=O)c1ccccc12,-5,-7,103*,-2,-0.01,2
C=CCc1c(C)nc(-c2ccccc2)nc1N/N=C(\C)c1ccccc1,/,/,/,5.5*,-0.55,-12
CCOC(=O)C1=C(C)N=c2s/c(=C\c3ccc(OC(C)=O)cc3)c(=O)n2C1/C=C/c1ccccc1 (configuration not stated),/,/,/,6.7*,-1,-2
NC1C2CN(c3nc4c(cc3F)c(=O)c(C(=O)O)cn4-c3ccc(F)cc3F)CC12 (configuration not stated),/,-5,9,6.6*,-0.39,-1
COc1ccc(NC(=S)Nc2cccc(S(=O)(=O)N3CCCCC3)c2)cc1,/,/,/,-2,-0.28,2
C=CCn1c(NC(=O)c2ccccc2)c(C#N)c2nc3ccccc3nc21,0,/,/,/,/,/
CCCCCCCCCCCCCCCC[n+]1cccc2ccccc21,/,-7,106*,-5,-0.99,19
CCOC(=O)Cc1c(C)nc2c(-c3cccc(Br)c3)c[nH]n2c1=O,-32,-6,17,-3,0.89,-1
Cc1ccc(CN2CCN(CC(=O)NC(C)c3ccc4c(c3)OCCO4)C2=O)cc1 (configuration not stated),15,-6,5,1,-0.08,1
COC(=O)c1sc(NC(=O)c2ccc(Cn3cc(Cl)cn3)o2)c(C#N)c1C,/,-8,75,-2,-1.2,3
SMILES,MRP reversal,CD11b adhes enh,Mac1 fbg inh,MRP-1 activ,sdo1 growth,Phagocytosis inh
CC(=O)OC1CSc2nc3ccccc3n2C1 (configuration not stated),/,/,/,-2,-0.12,/
COC(=O)C1=C(C)N=C2SCCC(=O)N2C1c1ccc(C(=O)OC)cc1 (configuration not stated),14,0,0,-3,0.63,0
C=CCOC(=O)C(C#N)c1nc2ccccc2nc1N1CCN(c2ccccc2OCC)CC1 (configuration not stated),5,4,-1,5.2*,-0.76,-7
CCn1c(-c2ccccc2Cl)nn(CC(=O)Nc2ccc(OC)cc2)c1=S,/,2,14,-1,-1.5,2
COC(=O)c1ccc(NC(=O)C(=O)N2CCN(C(=S)Nc3cccc(OC)c3)CC2)cc1,/,2,-22,6.2*,0.81,-12
CCc1cc2c3c(c(=O)oc2cc1O)CCCC3,10,-4,7,-3,-1.8,-1
COc1ccc(-n2c(C)cc(C(=O)CN3C(=O)NC4(CCCc5sccc54)C3=O)c2C)cc1 (configuration not stated),/,/,/,2,-0.47,3
Cc1ccccc1Cn1nc(C)c(NC(=O)c2noc3c2CCc2ccccc2-3)c1C,23,8,-32,5.2*,-1.6,0
CCOC(=O)COc1ccc(S(=O)(=O)N2CCN(c3ccccc3)CC2)cc1,/,/,/,0,-0.67,-4
Cc1ccc(CN2CCc3c(OCc4ccc(F)cc4)cccc3C2=O)cc1,/,-17,100,1,0.69,-9
Cn1c(=O)n(C/C=C/c2ccccc2)c(=O)c2c1nc1n2CCCN1Cc1ccccc1,28,-1,12,3,-1.1,4
COc1cccc(/C=N/NC(=O)CNC(=O)c2ccc3c(c2)OCCO3)c1O,/,1,-4,5.9*,1.6,-6
CCOC(=O)N1CCN(Cc2nc3c(c(=O)[nH]c(=O)n3C)n2Cc2cc(C)ccc2C)CC1,6,-1,0,-2,0.73,-1
CC1=CC(c2ccccc2)=Nc2ccc(C)cc2N1,/,/,/,-2,1.3,-5
CCCCOC(=O)c1ccc(NC(=O)/C=C/c2cccs2)cc1,/,-10,106,4.8*,-0.46,-2
CNC(=S)N1N=C(c2ccc(Br)cc2)CC1c1ccc(Br)cc1 (configuration not stated),/,-4,-6,-1,-1.1,0
CCOC(=O)c1nnc(-c2ccccc2)nc1NC,/,/,/,-2,-0.13,/
c1ccc(OCc2nnnn2-c2ccccc2)cc1,/,1,-23,0,1,27
COc1ccc(N2C(=O)CCC(C(=O)O)C2c2ccc(OC)c(OC)c2)cc1 (configuration not stated),/,-2,-12,-2,0.53,-1
CCN(CC)c1ccc(/C=C2\CCC(/C=C(\C#N)C(=O)Nc3ccccc3F)=C2N2CCOCC2)cc1,/,9,59,-3,0.91,+[fluoresces]
NC1=NC(=O)/C(=C/c2cn(CCC(=O)O)nc2-c2ccc(Cl)cc2)S1,/,/,/,5.5*,0.34,-6
Cc1nnc(NC(=O)C(C)Oc2ccc3c(C)cc(=O)oc3c2)s1 (configuration not stated),3,-2,10,7.7*,0.97,4
CCCCn1c(O)c(/C=C2\C=NN=C2c2ccccc2)sc1=S,/,/,/,4,-1.1,-7
Cc1c(NC(=O)CSc2ccc(Cl)cc2)cccc1-c1nc2ncccc2o1,/,-3,-4,6.2*,-0.9,0

# Source: PubChem BioAssay (several laboratories)
